Reference: the supplement of paper PMC13380429
Values without a mark were called inactive.

System: Vero E6 infected with SARS-CoV-2
Experiment: inhibition of SARS-CoV-2 cytopathic effect; higher = more antiviral protection, active = above 15
Conditions: 48 h

SMILES | inhibition of SARS-CoV-2 cytopathic effect (1 nM) [%] | inhibition of SARS-CoV-2 cytopathic effect (8.33 nM) [%] | inhibition of SARS-CoV-2 cytopathic effect (100 nM) [%] | inhibition of SARS-CoV-2 cytopathic effect (833.33 nM) [%] | inhibition of SARS-CoV-2 cytopathic effect (10000 nM)
Cc1cccc(-c2nn3c(c2-c2ccnc4ccc(C(N)=O)cc24)CCC3)n1 | 0.85 | -0.43 | -0.97 | -0.85 | -1.59%
CSc1ccc2c(c1)[C@H](N1CCN(C)CC1)Cc1ccccc1S2 (racemic) [metitepine] | 0.91 | 0.58 | -0.78 | -2.3 | 16.2% (active)
Oc1nc(-c2ccc(C(F)(F)F)cc2)nc2c1CSCC2 | 4.88 | 2.98 | 3.97 | 2.58 | 0.15%
Clc1cccc2c1CN(C1=NCCN1)C2 | 1.97 | 3.31 | 3.22 | 2.65 | -2.32%
CCOC(=O)[C@H](CCc1ccccc1)N[C@@H](C)C(=O)N1[C@H](C(=O)O)C[C@H]2CCCC[C@@H]21 [trandolapril] | -1.1 | -1.62 | -0.26 | -0.12 | 1.62%
CN(C)c1cccc(Oc2cnc(Nc3cccc(O)c3)nc2)c1 | -2.69 | 0.57 | -1.76 | 2.09 | -3.69%
Cc1cc(O)ccc1Cl [chlorocresol] | -0.46 | 2.29 | 1.47 | 1.63 | 1.88%
N#Cc1cc(F)cc(-c2nc(-c3ccc(F)cn3)no2)c1 | 0.6 | 2.48 | 1.15 | -0.25 | 2.97%
COc1ccc(C(=O)CC2(O)C(=O)Nc3c(Cl)ccc(Cl)c32)cc1 (stereo not given) | 2.13 | 3.01 | -1.11 | 1.43 | -1.83%
COc1ccc(O)c(C(C)(C)C)c1.COc1ccc(O)cc1C(C)(C)C [butylated-hydroxyanisole] | -2.13 | -2.11 | -2.79 | 0.85 | -1.88%
O=C1C(=Cc2cccnc2)C(=O)c2ccccc21 | 1.43 | 1 | 3.58 | 5.97 | 5.97%
COc1ccc(-c2coc3cc(O)ccc3c2=O)cc1 [formononetin] | 0.45 | 1.81 | 1.27 | -2.13 | -0.02%
CC(C)(C)c1ccc(CN(Cc2cccc(OCC(=O)O)c2)S(=O)(=O)c2cccnc2)cc1 [evatanepag] | -1.15 | -0.63 | -1.94 | -1.15 | -2.53%
Cc1[nH]c(/C=C2\C(=O)Nc3ccc(F)cc32)c(C)c1C(=O)NCCN1CCCC1 [toceranib] | -2.12 | -2.33 | -1.03 | -1.29 | -7.87%
CCCCCCCCCCCC(=O)O [lauric-acid] | 0.97 | 2.75 | 0.72 | -1.45 | -1.99%
CC(C)(F)C[C@H](N[C@@H](c1ccc(-c2ccc(S(C)(=O)=O)cc2)cc1)C(F)(F)F)C(=O)NC1(C#N)CC1 [odanacatib] | -3.88 | -4.52 | -3.49 | -1.8 | 0.04%
CN1CCc2cc(Cl)c(O)cc2[C@@H](c2ccccc2)C1 | 10.5 | 6.47 | 7.29 | 2.11 | -0.78%
C[C@@H]1NC(=O)[C@@H](N)CNC(=O)[C@H](C2CCNC(=N)N2)NC(=O)/C(=C/NC(N)=O)NC(=O)[C@H](CNC(=O)CC(N)CCCN)NC1=O.N=C1NCC[C@H]([C@@H]2NC(=O)/C(=C/NC(N)=O)NC(=O)[C@H](CNC(=O)C[C@@H](N)CCCN)NC(=O)[C@H](CO)NC(=O)[C@@H](N)CNC2=O)N1 [capreomycin] | 0.56 | -0.28 | -1.08 | 0.24 | 2.53%
CCC(NC(C)C)C(O)c1ccc(O)c(O)c1 (stereo not given) [isoetharine] | -0.44 | 0.06 | -2.12 | -0.61 | 1.5%
O=C(Cn1ccnc1[N+](=O)[O-])NCc1ccccc1 [benznidazole] | -0.15 | -0.69 | -2.08 | -0.42 | 0.58%

SMILES | inhibition of SARS-CoV-2 cytopathic effect (1 nM) [%] | inhibition of SARS-CoV-2 cytopathic effect (8.33 nM) [%] | inhibition of SARS-CoV-2 cytopathic effect (100 nM) [%] | inhibition of SARS-CoV-2 cytopathic effect (833.33 nM) [%] | inhibition of SARS-CoV-2 cytopathic effect (10000 nM)
CC(C)(C)c1ccc(-c2nc3c(N4CCN(Cc5ccc6nccnc6c5)CC4)cccc3[nH]2)cc1 | 1.45 | 1.91 | 1.44 | -0.5 | 4.93%
O=C(O)C1=CCCNC1 [guvacine] | 2 | 5.07 | 3.21 | 6.87 | 6.39%
O=C(O)/C=C/c1ccc(O)cc1 [naringeninic-acid] | 1.32 | -1.82 | -12 | -0.34 | -0.09%
COc1ccc(C2CNC(=O)NC2)cc1O[C@H]1C[C@@H]2CC[C@H]1C2 [atizoram] | -0.64 | 1.37 | -0.71 | -0.02 | -1.24%
CN(C)[C@@H]1C(O)=C(C(N)=O)C(=O)[C@@]2(O)C(O)=C3C(=O)c4c(O)cccc4[C@@](C)(O)[C@H]3[C@H](O)[C@@H]12 [oxytetracycline] | -0.32 | -3.1 | -1.01 | -0.96 | -0.98%
CN(C)c1ccc(-c2nc3c(N4CCN(CC(=O)Nc5nccs5)CC4)c(Cl)cnc3[nH]2)cc1 | 0.9 | -0.82 | -1.07 | 0.5 | 13.9%
CCOc1nc2cccc(C(=O)O)c2n1Cc1ccc(-c2ccccc2-c2noc(=O)[nH]2)cc1 [azilsartan] | 0.19 | 1.58 | 2.59 | 2.65 | 0.22%
Nc1ccc(C(=O)O)c(O)c1 [aminosalicylate] | -3.85 | -0.82 | -0.9 | 0.11 | 0.97%
Oc1ccc2c3c1O[C@H]1c4oc5ccccc5c4C[C@@]4(O)[C@@H](C2)N(CC2CC2)CC[C@]314 [naltriben] | 0.92 | -0.89 | 0.12 | -0.45 | -2.94%
O=C(O)c1cnn(-c2nc3cc(OC(F)(F)F)c(Cl)cc3[nH]2)c1 | 0.36 | 1.44 | 1.23 | 1.43 | -0.28%
C=CC1=C(C)C2=CC3=NC(=C(CC(=O)O)C4=NC(=C(C)C4=C(O)O)C=c4[nH]c(c(C)c4CC)=CC1=N2)C(CCC(=O)O)C3C (stereo not given) [chlorophyllin] | -0.57 | -1.3 | -0.92 | -4.38 | -10.6%
CCOc1cc(C(=O)N2CCC(N3CCN(C)CC3)CC2)ccc1Nc1ncc2c(n1)N(C1CCCC1)c1ccccc1C(=O)N2C | 0.46 | 1.68 | -0.44 | -1.7 | -0.04%
CN1CCN(C(=O)c2cc3cc(Cl)ccc3[nH]2)CC1 | -0.68 | 0.59 | -1.58 | -1.48 | -1.13%
CC[C@@H]1C(=O)N(C)c2cnc(Nc3ccc(C(=O)N[C@H]4CC[C@H](N5CCN(CC6CC6)CC5)CC4)cc3OC)nc2N1C(C)C [volasertib] | 4.01 | -1.24 | -0.02 | -9.3 | -14.9%
CCCCCCCCCCCCCC[C@@H](O)[C@@H](O)[C@@H](N)CO [phytosphingosine] | -6.1 | -0.27 | -1.1 | -3.05 | -6.04%
CC(=O)Oc1ccccc1C(=O)Nc1ncc([N+](=O)[O-])s1 [nitazoxanide] | 4.76 | -3.73 | -1.27 | -0.63 | 8.82%
CCc1c(O)cc(O)c(C(=O)c2ccc(OCCN3CCOCC3)c(OC)c2)c1CC(=O)N(CCOC)CCOC | -1.17 | -2.57 | -1.95 | -1.17 | 0.48%
CC(=O)c1ccc2c(c1)C(=O)C1(CC1)O2 [spizofurone] | -4.51 | 5.43 | 0.26 | 0.65 | 2.1%
CO[C@H]1CC[C@@H](C(=O)c2ccc3nc4c(cc3c2)CCCO4)CC1 | -1.37 | 0.02 | -1.45 | -0.98 | -2.81%
